Data reported in PubChem BioAssay (NCATS).
Records with an inconclusive call do not appear. Activity calls are given as the source filed them. Calls come from the whole dose curve; as a rule, active = well fitted inhibition curve with a large enough effect; inconclusive = small, poorly fitted or top-dose-only effect; inactive = flat fitted curve, though single readings scatter.

test: P-glycoprotein substrates identified in KB-8-5-11 adenocarcinoma cell line, qHTS therapeutic library screen (AID 1346987); details: KB-8-5-11 (P-gp overexpressing) viability, CellTiter-Glo, 72 h; series mostly up to 44.5 µM; activity change, negative = cytotoxicity: at the top concentration; note: nearly all actives have a fitted effect of over 65% in size
Procedure, shortened: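 KB-8-5-11, a colchicine-selected P-gp-overexpressing KB-3-1 subline, was grown without colchicine for the assay. Cells were seeded at 500 cells/well, dosed in concentration-response and incubated 72 h at 37 degree C, 5% CO2. Viability was read by CellTiter-Glo luminescence.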
% is set by controls: 0 for no effect and ±100 for the full control effect; potency is the fitted concentration of half-maximal effect.

Row | Structure (SMILES) | Potency | activity change, negative = cytotoxicity | outcome
1 | CCCCCCOc1ccccc1C(N)=O | 18.4 µM (active) | – | –
2 | COC(=O)C1=C(C)NC(C)=C(C(=O)OCC(C)=O)C1c1ccccc1[N+](=O)[O-] (centres undefined) | 7.31 µM (active) | – | –
3 | c1ccc2sc(SN3CCOCC3)nc2c1 | – | -2.38% (inactive) | –
4 | N=C(N)N | – | 2.74% (inactive) | –
5 | CCCCN(CC)c1nc(C)nc2c1c(C)cn2-c1c(C)cc(C)cc1C | – | -24.2% (inactive) | –
6 | O=C(Nc1ccc(C(=O)O)c(O)c1)c1ccccc1 | – | 7.88% (inactive) | –
7 | CCCCCCCCCCCCCCCC(=O)OC(C)C | – | -0.889% (inactive) | –
8 | CCN(CC)CCCCNc1ncc2cc(-c3c(Cl)cccc3Cl)c(NC(=O)NC(C)(C)C)nc2n1 | 16.4 µM (active) | – | –
9 | CCOc1ccc2nc(S(N)(=O)=O)sc2c1 | – | 4.47% (inactive) | –
10 | Cc1nc2ccccc2n1Cc1ccc(Cl)cc1 | 4.11 µM (active) | – | –
11 | COC(=O)C1=C(C)NC(C)=C(C(=O)OC)C1c1cccc(NC(=O)NCCCN2CCC(c3cccc(OC)c3)CC2)c1 | – | 2.43% (inactive) | –
12 | CCOC(=O)c1ccccc1O | inactive | – | –
13 | C=CCCCCCCCCC(=O)O | – | -5.72% (inactive) | –
14 | COc1cc2c3cc1Oc1cc(ccc1O)C[C@@H]1c4c(cc(OC)c(O)c4Oc4ccc(cc4)C[C@@H]3N(C)CC2)CC[N+]1(C)C | – | -8.85% (inactive) | –
15 | CN(CCCOc1ccc(Cc2ccccc2)cc1)CCC(=O)O | – | – | inactive
16 | CCCCCCCCCCCC(=O)[O][Sn]([CH2]CCC)([CH2]CCC)[O]C(=O)CCCCCCCCCCC | – | -18.6% (inactive) | –
17 | Cc1ccc(C(=O)c2ccc(CC(=O)O)n2C)cc1 | – | 3.09% [at 17.3 µM] (inactive) | –
18 | O=C(Nc1ccc2c(c1)CCN(Cc1ncn[nH]1)C2)c1ccccc1-c1ccc(C(F)(F)F)cc1 | – | -29.8% (inactive) | –
19 | Nc1ccc(C(=O)O)c(O)c1 | – | -3.65% (inactive) | –
